Measurements as given in PubChem BioAssay AID493168 (National Center for Advancing Translational Sciences (NCATS), 2011).
Results filed as inconclusive are left out. A call without a number means that no potency is given here. The source made the active and inactive calls. The call rests on the fitted dose curve; in most records, active means well fitted inhibition curve with a large enough effect; inconclusive means small, poorly fitted or top-dose-only effect, or effect the other way; inactive means flat fitted curve, though single readings scatter.

Molecular target: Ubiquitin carboxyl-terminal hydrolase 2 (Homo sapiens) (UniProt O75604)
Test: Confirmation Assay for Inhibitors of Ubiquitin-specific Protease USP2a Using CHOP2 as the Reporter; further: nearly all actives have a fitted effect of over 55% in size
Conditions: USP2 core, Ub-CHOP2 coupled reporter fluorescence; series mostly up to 38.3 µM
Outline: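 USP2 core (10 nM final) was preincubated with compound for 30 min at RT in Tris-HCl pH 8.0, CaCl2, beta-mercaptoethanol, CHAPS. Ub-CHOP2 and reporter substrate (25 nM final each) were added, and fluorescence (Ex 485/Em 531 nm) was read after 60 min.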
Potency means the concentration at half of the fitted maximal effect.

Ubiquitin carboxyl-terminal hydrolase 2 (Homo sapiens), sequence (O75604 whole entry, looked up): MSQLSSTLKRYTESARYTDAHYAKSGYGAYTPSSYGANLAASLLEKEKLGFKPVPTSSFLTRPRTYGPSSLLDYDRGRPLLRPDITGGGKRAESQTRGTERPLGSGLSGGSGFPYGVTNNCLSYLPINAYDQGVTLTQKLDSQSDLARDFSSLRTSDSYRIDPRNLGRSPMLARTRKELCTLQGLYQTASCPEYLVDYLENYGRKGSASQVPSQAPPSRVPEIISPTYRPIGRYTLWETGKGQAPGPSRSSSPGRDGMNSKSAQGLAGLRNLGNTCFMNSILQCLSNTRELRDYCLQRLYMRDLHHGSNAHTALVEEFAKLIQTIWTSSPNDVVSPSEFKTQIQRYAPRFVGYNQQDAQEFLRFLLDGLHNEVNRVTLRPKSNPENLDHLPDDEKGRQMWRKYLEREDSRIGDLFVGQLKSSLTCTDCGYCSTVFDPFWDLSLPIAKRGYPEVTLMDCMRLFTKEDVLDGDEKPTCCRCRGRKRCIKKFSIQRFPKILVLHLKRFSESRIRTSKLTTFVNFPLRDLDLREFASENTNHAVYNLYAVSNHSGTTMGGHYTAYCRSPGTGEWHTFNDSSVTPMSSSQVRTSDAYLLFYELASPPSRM

SMILES	Potency
Cc1ccc(C)c(S(=O)(=O)c2c(N)n(/N=C/c3ccco3)c3nc4ccccc4nc23)c1	inactive
CC(C)c1ccc(Nc2nnc(SCC(=O)c3nnc(-c4ccccc4)o3)s2)cc1	6.56 µM (active)
COC(=O)CSc1nc2c(c(-c3ccco3)c1C#N)CCCC2	inactive
O=C(NC12CC3CC(CC(C3)C1)C2)C1=COCCO1	inactive
c1ccc(Nc2c3c(nc4ncnn24)CCC3)cc1	inactive
CCc1cc2c(=O)c(-n3cnc4ccccc43)coc2cc1O	inactive
COc1ccc(C(=O)Nc2ccc(N3CCCC3)cc2)cc1OC	inactive
Cc1ccc2oc(=O)c3cnn(CC(=O)NCCCOC(C)C)c3c2c1	inactive
CCNc1sc(C(=O)c2cccs2)c(N)c1-c1nc2ccccc2s1	inactive
COc1cccc(NC(=O)c2ccccc2-c2nc(-c3cccc(C)c3)no2)c1	inactive
O=c1cc2oc3cc(O)c(O)cc3c(-c3ccccc3[N+](=O)[O-])c-2cc1O	18.5 µM (active)
Cc1cc(C)n(C(=O)c2cccc(S(=O)(=O)N3CCCC3)c2)n1	inactive
COc1cc(C(=O)OCC(=O)Nc2c(F)c(F)c(F)c(F)c2F)cc(OC)c1OC	inactive
CN(C)c1cccc(C(=O)NNC(=O)C23CC4CC(CC(C4)C2)C3)c1	inactive
O=C(NCCCN1CCCC1=O)c1cccc(N2CCCC2=O)c1	inactive
O=C(Nc1ccc(Nc2ccncc2)cc1)c1ccc(Nc2ccnc3ccc([N+](=O)[O-])cc23)cc1	7.36 µM (active)
CCC(CO)Nc1nc(CN2CCCCC2)nc2scc(-c3ccccc3)c12 (configuration not stated)	inactive
